In the supplement of paper PMC10981050:
Where a name gives a salt, the structure may show the parent alone.

tested on: OCI-AML2; experiment: cell viability relative to vehicle control; higher = less cytotoxic; conditions: 10 µM; SRSF2 genotype: wt/wt
Summary of the method: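 Screening covered the Selleck bioactive, kinase and epigenetic probe libraries, less identity-inconsistent compounds, on CRISPR-edited mutant clones and isogenic wild-type clones of four leukaemia lines. Cells, at 2000 per well in 50 µL medium, received a single 10 µM acoustically dispensed dose. After 48 h the supernatant was removed and CellTiter-Glo luminescence was read. Viability was analysed in Genedata Screener as percent of the on-plate vehicle control.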

| Structure (SMILES) | cell viability |
| --- | --- |
| OC[C@H]1O[C@@](CO)(O[C@H]2O[C@H](CO)[C@@H](O)[C@H](O)[C@H]2O)[C@@H](O[C@H]2O[C@H](CO)[C@@H](O)[C@H](O)[C@H]2O)[C@@H]1O [D-(+)-Melezitose] | 95.5% |
| COc1ccc2c3c1O[C@H]1C[C@@H](O)C=C[C@@]31CCN(C)C2 [Galanthamine] | 95% |
| COc1cc(C(=O)O)ccc1O [Vanillic acid] | 113% |
| CN[C@H]1CC[C@@H](c2ccc(Cl)c(Cl)c2)c2ccccc21 [Sertraline HCl] | 37.5% |
| Clc1ccc(CSC(Cn2ccnc2)c2ccc(Cl)cc2Cl)cc1 (configuration not stated) [Sulconazole Nitrate] | 45.1% |
| CC1(C)[C@@H](O)CC[C@]2(C)[C@H]3C(=O)C=C4[C@@H]5C[C@@](C)(C(=O)O)CC[C@]5(C)CC[C@@]4(C)[C@]3(C)CC[C@@H]12 [Enoxolone (Glycyrrhetin)] | 106% |
| C[C@H](N=C(NC#N)Nc1cccc2ncccc12)c1ccccc1 | 112% |
| CC(C)n1nc(-c2cc3cc(O)ccc3[nH]2)c2c(N)ncnc21 [Torkinib (PP242)] | 15.1% |
| CC1(C)O[C@@H]2C[C@H]3[C@@H]4CCC5=CC(=O)C=C[C@]5(C)[C@H]4[C@@H](O)C[C@]3(C)[C@]2(C(=O)CO)O1 [Desonide] | 121% |
| O=C(Nc1ccccc1)N1CCN(c2nc(-c3ccccc3)ns2)CC1 | 70.3% |
| O=C1C[C@@H](c2ccccc2)Oc2cc(O)cc(O)c21 [Pinocembrin] | 87.8% |
| CC1OC(OC2C(OC3CCC4(C)C(CCC5(C)C4CC=C4C6CC(C)(C)CCC6(C(=O)OC6OC(COC7OC(CO)C(O)C(O)C7O)C(O)C(O)C6O)CCC45C)C3(C)CO)OCC(O)C2O)C(O)C(OC2OC(CO)C(O)C(O)C2O)C1O (configuration not stated) [Macranthoidin A] | 105% |
| Cc1ccc(Nc2c(F)cccc2Cl)c(CC(=O)O)c1 [Lumiracoxib (COX-189)] | 101% |
| CC(C)=CCC[C@](C)(O[C@@H]1O[C@H](CO)[C@@H](O)[C@H](O)[C@H]1O)[C@H]1CC[C@]2(C)[C@@H]1[C@H](O)C[C@@H]1[C@@]3(C)CC[C@H](O)C(C)(C)[C@@H]3CC[C@]12C [Ginsenoside CK] | 76.4% |
| CCCCCCCCCC(C)=O [Methylnonylketone] | 97.2% |
| COc1cc(O)c(C(=O)/C=C/c2ccccc2)c(OC)c1 [Flavokawain B] | 25.2% |

| Structure (SMILES) | cell viability |
| --- | --- |
| c1ccc(CNc2nc(NCc3ccccc3)c3ccccc3n2)cc1 | 0.19% |
| Nc1nonc1C(=Nc1ccc(F)c(Cl)c1)NO | 111% |
| NC(=O)c1ccc[n+]([O-])c1 [Nicotinamide N-oxide] | 101% |
| CCCCNC(=O)NS(=O)(=O)c1ccc(C)cc1 [Tolbutamide] | 110% |
| O=C(CCN1CCN(C(=O)OCc2cc(Cl)cc(Cl)c2)CC1)c1ccc2[nH]c(=O)oc2c1 | 109% |
| CC1=NN(c2ccccc2)C(=O)C1 [Edaravone (MCI-186)] | 103% |
| CNC(=C[N+](=O)[O-])NCCSCc1csc(CN(C)C)n1 [Nizatidine] | 108% |
| CC1=C(/C=C/C(C)=C/C=C/C(C)=C/C=C/C=C(C)/C=C/C=C(C)/C=C/C2=C(C)C(=O)[C@@H](O)CC2(C)C)C(C)(C)C[C@H](O)C1=O [Astaxanthin] | 99.8% |
| O=C(O)c1cc(O)c2c(c1)[C@@H]([C@H]1c3cc(C(=O)O)cc(O)c3C(=O)c3c(O[C@@H]4O[C@H](CO)[C@@H](O)[C@H](O)[C@H]4O)cccc31)c1cccc(O[C@@H]3O[C@H](CO)[C@@H](O)[C@H](O)[C@H]3O)c1C2=O [Sennoside B] | 87.7% |
| c1ccc2[nH]c(-c3cscn3)nc2c1 [Thiabendazole] | 105% |
| CC1(C)S[C@@H]2[C@H](NC(=O)C(c3ccccc3)S(=O)(=O)O)C(=O)N2[C@H]1C(=O)O (some centres not stated) [Sulbenicillin Sodium] | 99.3% |
| COc1ccc(COc2ccc(Cc3cnc(N)nc3N)cc2OC)cc1 | 70.3% |
| CNC(=O)c1cnn(-c2nc(N)c3ncn([C@@H]4O[C@H](CO)[C@@H](O)[C@H]4O)c3n2)c1 [Regadenoson] | 119% |
| O=C1CCC(N2C(=O)c3ccccc3C2=O)C(=O)N1 (configuration not stated) [Thalidomide] | 91.4% |
| C[C@@]1(C(=O)Nc2ccc(F)nc2)CCCN1c1nc(Nc2cc(C3CC3)n[nH]2)c2cccn2n1 | 19.3% |
| COc1cc(C(=O)NC2CCN(C)CC2)ccc1Nc1ncc2c(n1)N(C1CCCC1)CC(F)(F)C(=O)N2C | 9.85% |
